Laboratory results reported in PubChem BioAssay (NCI).
The panel holds about 83,000 compounds, 20% with a hit somewhere; the sample as a whole holds those more often.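 Negative percent growth values reflect cell death: -40 means 40% of the cells present at the start died, and -100 means all died.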 Active and inactive are the calls of the source. How the source made its calls: active means growth percent below 10; inactive means the rest.

system: OVCAR-3 ovarian; assay: NCI-60 one-dose screen, 48 h (100 = growth as untreated, 0 = no growth, -100 = all killed); settings: 10 µM unless noted

| Structure (SMILES) | growth |
| --- | --- |
| O=C(CCn1c[n+](CC(=O)c2ccc(F)cc2)c2ccccc21)Nc1cccc2cccnc12 | 55.4% (inactive) |
| COc1cc(-c2nc(-c3ccccc3)[nH]c2-c2ccnc(NCCCNS(=O)(=O)c3cccc(F)c3)n2)ccc1Cl | 40.7% (inactive) |
| N#Cc1c(NC(=O)c2cccc(C(F)(F)F)c2F)sc2c1CCC(=O)C2 | -40.5% (active) |
| COC[C@]12CCC(C)(C)C[C@H]1C1=CC[C@@H]3[C@@]4(C)CCCNC(C)(C)[C@@H]4CC[C@@]3(C)[C@]1(C)CC2 | -46.9% (active) |

system: HS 578T breast; assay: as above; settings: 10 µM unless noted

| Structure (SMILES) | growth |
| --- | --- |
| CCOC(=O)C(=O)CC(=O)N1C(=S)NC(=O)C1CC(C)C (stereo not drawn) | 111% (inactive) |
| COC(=O)C(Cc1ccccc1)Nc1nc(NC(Cc2ccccc2)C(=O)OC)nc(N2CCOCC2)n1 (stereo not drawn) | 101% (inactive) |
| COc1c(N2CC3CCCNC3C2)c(F)cc2c(=O)c(C(=O)N/N=C/c3ccc(F)cc3)cn(C3CC3)c12 (stereo not drawn) | 94.4% (inactive) |
| CC(=O)C1=C(C)NC(NNC(N)=S)=NC1c1ccccc1 (stereo not drawn) | 103% (inactive) |
| Cn1cc(-c2nnc(N)nc2-c2c[nH]c3ccc(F)cc23)c2cc(F)ccc21 | 84.1% (inactive) |
| Oc1[nH]c2ccccc2c1Nn1c(N=N/C=c2/ccc3c(c2)C=NN=3)n[nH]c1=S | 103% (inactive) |
| Cc1ccc2c(c1)C13C(=C2Br)CCCN1C(=O)c1ccccc13 (stereo not drawn) | 94.3% (inactive) |
| CCO/C=N/C1=C(C#N)C(c2ccc(Cl)cc2)c2sc3c(CC)cccc3c2O1 (stereo not drawn) | 18.4% (inactive) |
| C=C(C=O)[C@@H]1CC[C@]2(COC(C)=O)CC[C@]3(C)C(CC[C@@H]4[C@@]5(C)CC[C@H](OC(C)=O)C(C)(C)[C@@H]5CC[C@]43C)[C@@H]12 (stereo partly drawn) | -11.6% (active) |
